PubChem BioAssay AID1241 (SRMLSC, 2008)
About 840 (70%) of roughly 1,200 compounds were called active. How the calls were made is not given here. The set was probably picked from earlier hits. A selection follows. Potency and affinity values are given separately.

Assay: NF-kB promoter reporter activators, neuronal cells, dose response, cell-based, SH-SY5Y, luciferase (AID 1241)
Details: series mostly up to 30 µM

Fold induction over control, inactive:
Oc1ccc(-c2csc(Nc3ncccn3)n2)cc1O
CC(C)(C)c1ccc(OCCn2ccccc2=O)cc1
COc1ccc2oc(C(=O)c3ccccc3)c(N)c2c1
COc1ccc2[nH]c(-c3cccc(F)c3)cc(=O)c2c1
COc1ccc(C(=S)Nc2ccc(N(C)C)cc2)cc1
Cc1nc(-c2ccccc2)sc1-c1ccnn1C
Nc1ccccc1C#Cc1ccccc1
CCOC(=O)c1c(C)oc2c1c(C(c1cccnc1)N1CCCCC1)c(O)c1ccccc12 (stereo not given)
O=C(Nc1ccc(Cl)cc1F)c1ccccc1Br
CCOC(=O)c1cnc(SCCc2ccccc2)nc1N
O=C(O)c1cccc(N=NN2CCCCCC2)c1
O=C(O)c1cc(N/N=C/C=C/c2ccccc2)ccc1Cl
COc1ccccc1OCCN1CSC(=S)N(C)C1
CC(C)(C)c1ccc(/C=N/Nc2cccc(C(=O)O)c2)cc1
O=C(O)/C=C\C(=O)Nc1ccccc1C#Cc1ccc(Br)cc1
Cc1ccccc1Nc1nc2ccccc2s1
N=c1c(C(=O)NCc2ccccc2)cc2c(=O)n3ccccc3nc2n1Cc1ccco1
O=C(/C=C/Nc1cccc([N+](=O)[O-])c1)c1cccs1
CCOc1ccc(NC(=O)c2ccccc2O)cc1
Cc1ccc(C(=O)N/N=C2\CCc3ccccc32)c(C)c1
CCCSc1nsc(NC(=O)CCC)n1
S=C(c1ccc(-c2ccc(Br)cc2)o1)N1CCCCC1
Nc1ncn(CC(=O)c2ccccc2)n1
CCc1ccc(C(=O)NC(=S)Nc2ccc3c(c2)OCCO3)cc1
COc1ccc(-c2nnc(SC(C)C(=O)Nc3cccc(Cl)c3)o2)cc1 (stereo not given)
Cc1ccc(C(=O)/C=C/Nc2cccc([N+](=O)[O-])c2)o1
Cc1ccc(C(=O)CCNc2ccc(F)c(Cl)c2)o1
COc1cccc(-c2noc(-c3cccnc3)n2)c1
Cc1[nH]n(C(N)=S)c(=O)c1N=Nc1ccc2ccccc2c1
Cc1nn(-c2ccccc2)c(N)c1N=Nc1ccccc1
Nc1nc(Nc2cccc(F)c2)nc2ccccc12
COc1ccc(C2=NN(C(C#N)c3ccc(OC)c(OC)c3)C(c3ccccc3)C2)cc1 (stereo not given)
Cc1cc2nc(-c3cccnc3SCC(=O)NCc3ccco3)[nH]c2cc1C
COc1cc(/C=C/C(=O)CC(=O)/C=C/c2ccc(O)c(OC)c2)ccc1O
COC(=O)CCCSc1nccn1-c1ccccc1
Cc1ccc(/C=C/C(=O)Nc2ccccc2C(N)=O)cc1
O=C(/C=C/Sc1ccccc1)c1ccc(Cl)cc1
CC(=Nc1cccc(C)c1)c1sc2ccccc2c1O
Oc1ccc(-c2csc(-c3ccccc3)n2)cc1O
COC(=O)c1cc(-c2c(C)nn(-c3ccccc3)c2C)n[nH]1
Cc1ccc(C(=O)Nc2cccc(C(=O)O)c2)cc1
O=C(NCCn1ccc2ccccc21)c1ccc2c(c1)OCO2
COc1ccc(C(=O)Nc2cccc(OC)c2)cc1
O=C(NC1CCCC1)c1cc(-c2cccs2)on1
N/C(=N\OC(=O)c1ccc2c(c1)OCO2)c1ccc(Cl)cc1
Cc1ccc(COc2ccc(/C=N/O)cc2)cc1
O/N=C/c1ccc(OCc2ccccc2)c(Br)c1
O=C(CCSc1ccc(Cl)cc1)Nc1cccnc1
O=C(NCCc1ccccc1)c1cc(-c2ccco2)on1
COc1ccc(/C(N)=N/OC(=O)CSc2ccccc2)cc1
Cc1ccc(O)c(/C=N/NC(=O)c2[nH]ncc2Br)c1
CCCc1noc(-c2ccc(-c3ccccc3)cc2)n1
CCOC(=O)c1c(NC(=O)CC(C)C)sc(C(C)=O)c1C
CCOC(=O)c1c(C)[nH]c(C(=O)Nc2ccc3c(c2)OCO3)c1C
CCOC(=O)c1cc(C(=O)Nc2ccccc2F)nn1C
CC(=O)Nc1ccc(N=Nc2ccccc2)cc1
COc1cccc(C(=O)Oc2ccccc2/C=C\C(=O)c2cc3ccccc3o2)c1
COc1ccc2cc(CCNC(=O)c3cccs3)c(=O)[nH]c2c1
O=C(/C(=C/c1ccc(Cl)cc1)c1nc2ccccc2[nH]1)c1ccccc1
CCOC(=O)C1=C(c2ccccc2)O/C(=C(/C#N)C(F)(F)F)S1
COc1ccc(-c2cnn3c(N)c(S(=O)(=O)C(C)(C)C)cnc23)cc1
CCc1nc2ccc(C(=O)O)cc2nc1CC
Cc1ccc(-c2nc3ccccc3s2)cc1NC(=S)NC(=O)c1ccccc1
CCOc1ccc(NC(=O)c2nsc(Cl)c2Cl)cc1
O=C(OCC(=O)N1CCOCC1)c1ccccc1Cc1ccccc1
CC(C)(C)c1ccc(NC(=O)Nc2ccc(OCC(=O)N3CCOCC3)cc2)cc1
CCc1ccc(NC(=O)c2ccc3ncsc3c2)cc1
CCc1ccc(NC(=O)c2cc(C(C)C)on2)cc1
Cc1nc2ccc(NC(=O)Cc3ccccc3F)cc2s1
O=C(O)c1ccc(-c2nc(-c3ccc(Cl)cc3)cs2)cc1
O=C(c1ccccc1)c1cnc(-c2ccccc2)s1
Oc1ccc2c(c1)oc1cc(O)ccc12
CN=c1scc(C)n1/N=C/c1cc(Br)c(O)c(Br)c1
COc1ccc(OCc2cccc(C(=O)Nn3cc([N+](=O)[O-])cn3)c2)cc1
O=C(OCC(F)(F)F)c1cccc(COc2ccc3ccccc3c2)c1
COc1ccc(C(=O)OCCc2ccc(O)cc2)cc1
O=C(COC(=O)C1CCCCC1)Nc1ccc([N+](=O)[O-])cc1
Cc1cccn2cc(-c3ccc(Cl)cc3)nc12
Cc1ccc(Nc2n[nH]c(C)c2[N+](=O)[O-])c(C)c1
CC(=O)c1cc(NC(=O)c2ccccc2)c(=O)oc1C
CCOC(=O)c1sc(NC(=O)c2ccccc2OC)nc1C
Cc1ccn2cc(CSc3ccccc3)nc2c1
CCSc1nnc(NC(=O)c2ccc(C)cc2)s1
Cc1ccc(-c2cc(-c3ccccc3C)[nH]n2)c(O)c1
Cc1nc(N2CCCCC2)c2c(-c3cccs3)csc2n1
Cc1ccc(C(=O)Oc2oc(-c3ccco3)nc2C=Nc2ccc(Cl)cc2)cc1
O=c1[nH]c(-c2ccco2)nc2sc3c(c12)CCCC3
c1ccc(-c2ccc(-c3nc(-c4cccnc4)no3)cc2)cc1
CC(=O)Nc1ccc2oc(-c3ccccc3)nc2c1
C=CCSC(=C(C#N)C#N)c1cc2c([nH]1)CCCC2
Cc1ccc(-n2c(C)cc(C(=O)CSc3nncs3)c2C)cc1
Cc1ccc(C(=O)/C=C/c2cn(CN3CCN(C)CC3)c3ccccc23)cc1
OCCC1CN(Cc2ccc3nsnc3c2)CCN1C1CCCC1 (stereo not given)
C/C(=N\OC(=O)NC(C)C)c1sc(-c2ccc(Cl)cc2)nc1C
C/C(=N\O)c1sc(-c2ccccc2)nc1C
Cc1ccc(Nc2nc3ccccc3[nH]2)nc1
Cc1ccc2c(c1)C(=NC1CCCCC1)c1cc3ccccc3nc1-2
Cc1ccccc1C(=O)Nc1cccc(NC(=O)Cn2cnc3c(=O)n(C)c(=O)n(C)c32)c1
CCOC(=O)c1cc(C(=O)Nc2cccc(C)c2)nn1C
CCc1ccc(NC(=O)c2onc(C)c2Cl)cc1
N/C(=N\OC(=O)c1ccc(Br)cc1)c1ccccc1
COc1ccccc1C(=O)O/N=C(\N)c1ccc(Cl)cc1
Cc1ccc(/C(N)=N/OC(=O)c2ccc(F)cc2)cc1
N/C(=N\OC(=O)c1ccccc1Cl)c1cccnc1
Cc1cc(/C=N/NC(N)=S)c(C)n1-c1ccc(Cl)c(Cl)c1
COc1cccc(C(=O)Nc2ccc(C3CC3(Cl)Cl)cc2)c1 (stereo not given)
Cc1onc(-c2c(F)cccc2Cl)c1C(=O)OCn1nnc2ccccc2c1=O
COc1c(Cl)cc(Cl)cc1/C=C/C(=O)c1ccc(NC(=O)c2cccs2)cc1
Cc1ccc(Nc2n[nH]c(C)c2[N+](=O)[O-])cc1C
Oc1cccc2ccc(/C=C/c3c(F)cccc3Cl)nc12
COc1cc(NC(=O)CSc2nc3ccccc3cc2C)c(C(=O)O)cc1OC
O=C(CCc1nnc(CCCc2ccccc2)o1)NC(C1CC1)C1CC1
N/C(=N\OC(=O)Cc1cccc2ccccc12)c1ccccn1
N/C(=N\OC(=O)COc1cc(Cl)c(Cl)cc1Cl)c1ccccn1
N#Cc1cc2ccccc2nc1SCc1ccccn1
Fc1ccc(-n2nnc(-c3cccnc3Cl)n2)cc1
Clc1ncccc1-c1nnn(-c2ccccc2)n1
Cc1csc(NC(=O)NC2(C(F)(F)F)Oc3ccccc3O2)n1
CC(C)c1ccc(NC(=O)c2csnn2)cc1
CC(=O)Nc1ccc(N=Nc2ccc(O)cc2)cc1
Cc1ccc(NC(=O)Nc2ccc3c(c2)nc(C)n3C)cc1
COc1ccc(NC(=O)c2noc3c2CCCCC3)cc1
CS(=O)(=O)c1ccc(C(=O)OCc2nnc(-c3ccc(Cl)cc3)o2)cc1[N+](=O)[O-]
Cc1nn(C)cc1/C=C/C(=O)c1cccs1
COc1ccc(/C=C/C(=O)c2ccccc2)c(OC)c1
